TTR transcr act: increases transthyretin transcription. 92,000 compounds, 1.3% hits. SH-SY5Y TTR promoter Gaussia luciferase, luminescence; 100% = recombinant luciferase protein wells. activation, % at 16.7 µM;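 active = activation above the mean of all tested compounds plus 3 SD, cut at about 9.5% in these data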;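 note: cells exposed to compounds for one day before reading; 0% = median of all test compound wells on the plate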
HuH7 TTR inh: HuH7 TTR transcription inhibition, counter-screen | 1,100 compounds, 4% hits | shares compounds with TTR transcr act | HuH7 TTR promoter-Gaussia luciferase reporter, luminescence | inhibition, % at 16.7 µM;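 active = average inhibition above the solvent-only control wells' mean plus 3 SD, cut at about 15% in these data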;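 note: 0% = cells with DMSO only and 100% = cells with inhibitor control FD; inhibitors lower well luminescence so higher value means more inhibition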
TTR act confirm: human TTR transcription activation, confirmation; activation, % at 16.7 µM; SHSY5Y TTR promoter Gaussia luciferase, luminescence; 100% = purified Lucia enzyme wells, no cells; shares compounds with TTR transcr act; 1,100 tested, under 10 active; AID 1117280;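 active = mean activation above a set limit taken from the earlier primary screen, cut at about 11% in these data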;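 note: 0% = DMSO-treated cells and 100% = recombinant Lucia luciferase without cells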
Active calls of the source: *. This excerpt belongs to a sample that is enriched for hits.

SMILES	TTR transcr act	others
COc1cccc(C2C(C#N)=C(N)Oc3cc(C)n(Cc4ccccn4)c(=O)c32)c1OC (stereo not given)	4
CCOc1ccc(NC(=O)CN2CCN(CC(=O)Nc3ccc(C(=O)OC)cc3)CC2)cc1	-1
C=CCn1c(C)cc(C(=O)CSc2nnc3c(Cl)cc(Cl)cn23)c1C	22*	HuH7 TTR inh=-13;TTR act confirm=0
COc1cc2c(cc1NC(=O)c1cc(-c3ccncc3)nc3ccccc13)oc1ccccc12	15*	HuH7 TTR inh=4;TTR act confirm=-1
O=C1CCC[C@H]2Cc3nc4ccccc4cc3C[C@]23CCCN13	2
CC(C)c1ccc(NC(=O)OC2CCC23CCC(c2ccccc2)CC3)cc1 (stereo not given)	2
COCCn1cnc2c1c(=O)n(CC(=O)Nc1cc(C)on1)c(=O)n2Cc1ccccc1	16*	HuH7 TTR inh=-15;TTR act confirm=0
CCc1nnc(NC(=O)c2cccc(S(=O)(=O)N3CCc4ccccc43)c2)s1	15*	HuH7 TTR inh=13;TTR act confirm=-1
CCOC(=O)[C@]12CCCC=C1N(Cc1ccc(OC)cc1)C(=O)[C@@H]2CC(=O)NCCCCc1ccccc1	0
CCc1ccc(N2CC(C(=O)Nc3ccc4c(c3)OCCO4)CC2=O)cc1 (stereo not given)	-1
COc1cc(O)c(C(CC(=O)N2CCCC(C)C2)c2ccccc2)c(OC)c1 (stereo not given)	-1
CO[C@H]([C@H](C)/C=C/N(C)C=O)[C@@H](C)C(O)CC[C@H](C)[C@H](O)[C@H](C)[C@H]1OC(=O)/C=C/C(C)=C/C[C@H](O)C[C@@H]2C=CC[C@@H](C[C@H](OC)[C@@]3(CO3)[C@@H](OC)C[C@@H](OC)[C@@H]1C)O2 (stereo not given in full)	-1
COc1cc(F)ccc1-c1csc(C(C)(O)c2ccccc2)n1 (stereo not given)	2
CC(C)c1ccc2[nH]c(O)c(N=NC(=O)c3ccc(CSc4nncn4C)cc3)c2c1	9
COc1cc(C(=O)OCC(=O)NCc2ccc(F)cc2)cc(NC(=O)c2cccs2)c1OC	-2
N#Cc1cccc(NC(=O)OC2CC3CC2[C@H]2CCCCN2C3)c1 (stereo not given in full)	-1
COc1cccc(NC(=O)NC2CCCCN(Cc3ccccc3C)C2=O)c1 (stereo not given)	-3
CCOC(=O)CSc1nc(C)[nH]c1[N+](=O)[O-]	10*	HuH7 TTR inh=-6;TTR act confirm=-1
Cc1ccc(C(=O)Nc2ccc3c(c2)CCC3)cc1	0
COC(CNC(=O)[C@H](Cc1c[nH]c2ccccc12)NC1(C(=O)NC(c2ccccc2)c2ccccc2)CCCCC1)OC	-3
CNC(C#Cc1ccccc1)c1ccccc1C(F)(F)F (stereo not given)	4
CCN1C(=O)[C@@H]2[C@@H](c3ccc(SC4CCCCC4)cc3)N3CCC[C@@]3(C(=O)OC)[C@@H]2C1=O	11*	HuH7 TTR inh=-4;TTR act confirm=0
S=c1[nH]nc(-c2cc(-c3ccccc3)n[nH]2)n1/N=C/c1ccccc1	11*	HuH7 TTR inh=-15;TTR act confirm=1
O=C(C1CCCCC1)N1C[C@H](n2cc(-c3ccc(F)cc3)nn2)[C@@H](O)C[C@@H]1c1ccccc1	13*	HuH7 TTR inh=-7;TTR act confirm=-1
CCOc1ccccc1NC(=O)Cn1cnc2c(cnn2-c2ccc(C)c(C)c2)c1=O	11*	HuH7 TTR inh=-6;TTR act confirm=0
SMILES	TTR transcr act	others
CN1CCC(N[C@@H](Cc2c[nH]c3ccccc23)C(=O)NCCCc2ccccc2)(C(=O)NCCc2c[nH]c3ccccc23)CC1	6
Cc1ccccc1-c1nc(-c2cccnc2)no1	-1
COc1ccc(C(C)=O)cc1CSc1nnc2c(Cl)cc(Cl)cn12	1
CC1(C)CC(=O)C=C(c2ccc(CO)cc2)C1=O	0
CCS(=O)(=O)N1CCN=C1SCc1ccccc1	-2
O=C1CCCc2c1nc(-c1ccc(F)cc1)n2O	9
CCCn1c(=O)c(C(=O)NCc2ccccc2)c(O)c2ccccc21	-1
Cc1ccc(CN2CCCCC(NC(=O)Cc3cccs3)C2=O)cc1 (stereo not given)	-1
COc1cc(CNCc2ccccn2)ccc1OCc1cccc(Cl)c1	-2
CCN(c1ccccc1)S(=O)(=O)c1ccc(C(=O)NCCc2ccc(S(N)(=O)=O)cc2)cc1	-1
O=S(=O)(NCc1cccs1)NCc1ccccc1F	4
N#C/C(=C\c1cccc(Br)c1)C(=O)N1CCCCC1	0
COc1cc2c(cc1NC(=O)Nc1cccc(C)c1)oc1ccccc12	1
COC(=O)[C@]12C[C@H](CC(=O)N3CCOCC3)C(=O)N(Cc3ccc(Cl)cc3Cl)C1=C[C@H](C1CCCC1)O[C@@H]2C	-1
O=C(Nc1nccs1)c1ccc2c(c1)OCO2	0
CC1=C(C(=O)Nc2ccc(C)cc2)C(c2ccc(N(C)C)cc2)NC(=O)N1 (stereo not given)	1
O=C(CN(C(=O)CNS(=O)(=O)c1ccc(F)cc1)c1cccc(F)c1)NCC1CCCO1 (stereo not given)	-1
CCOc1ccccc1NC(=O)c1cc(Cl)ccc1NC(=O)c1ccco1	12*	HuH7 TTR inh=-11;TTR act confirm=0
O=S(=O)(Cc1cc(-c2ccc(Cl)cc2)no1)c1ccccc1	12*	HuH7 TTR inh=-21;TTR act confirm=0
Cn1ncc(C(=O)N=S(C)(=O)c2ccccc2)c1[N+](=O)[O-] (stereo not given)	4
Cc1cccc(C)c1NC(=O)CN1CCN(C(=O)c2ccc(OCc3cn4ccccc4n3)cc2)CC1	3
CC(C)c1ccc2[nH]c(O)c(N=NC(=S)NCCc3ccccc3)c2c1	12*	HuH7 TTR inh=-8;TTR act confirm=0
N#CC1CCN(c2nc(-c3ccc(Br)cc3)cs2)CC1	0
COc1ccccc1C(=O)NC1CCCCN(Cc2ccc(Cl)cc2)C1=O (stereo not given)	0
CCCn1nnc(NC(=O)c2ccc(Br)cc2)n1	-3
SMILES	TTR transcr act	others
C#CCN1C(=O)[C@]2(NCCc3c2[nH]c2ccc(OC)cc32)c2cc(F)ccc21	-2
Clc1ccc(C2Nc3cccc4cccc(c34)N2)cc1Cl	9.8*	HuH7 TTR inh=5;TTR act confirm=-1
CC(C)c1cc(-c2cc(-c3ccc(Cl)cc3)on2)nc(NC2CCCC2)n1	0
CC1(C)CC(=O)C2=C(C1)N=C1SCCC(=O)N1C2c1ccccc1 (stereo not given)	-1
CN(CCNC(=O)C1CCCN(c2ncnc3c2nc2n3CCCCC2)C1)Cc1ccccc1 (stereo not given)	7
S=C(Nc1cc(Cl)cc(Cl)c1)NC(c1ccccc1)c1ccccc1	-2
C[C@H]1[C@@H](OC(=O)Nc2cccc(Cl)c2)CC[C@@]23CCCN2C(=O)CCC[C@@H]13	0
Cc1cccc(C)c1NC(=O)C(C1CC1)n1c(-c2ccc(C(F)(F)F)cc2)nc2ccccc21 (stereo not given)	1
COC(=O)[C@]12C[C@H](CC(=O)NCc3cccc(C(F)(F)F)c3)C(=O)N(Cc3ccc(Cl)cc3Cl)C1=C[C@H](COCc1ccccc1)O[C@@H]2C	-1
O=C(NCCc1ccccc1)OCc1cn(Cc2cc(F)cc(F)c2)nn1	-1
Cc1nc(SCc2ccccc2)c([N+](=O)[O-])[nH]1	-2
c1ccc(-c2nc3c(ccc4ccccc43)[nH]2)nc1	-4
Cc1ccc(C(=O)OCC(=O)NCc2ccc(F)cc2)o1	5
CCCc1nc2ccc(C(=O)OC)cn2c1Cc1cccc(F)c1	1
CCOC(=O)[C@@]12CCCC=C1N(CCc1ccc(Cl)cc1)C(=O)[C@H]2CC(=O)NCc1cccc2ccccc12	-1
c1ccc(-n2ncc3c(NCCN4CCCCC4)ncnc32)cc1	0
O=C(NCCc1ccccc1)OCc1cn(Cc2ccc(Cl)cc2)nn1	0
Cn1c(=O)cc(SCC(=O)NCC2CCCO2)c2ccccc21 (stereo not given)	3

Screening data: PubChem BioAssay, The Scripps Research Institute Molecular Screening Center
